Measured values reported in PubChem BioAssay (Tox21).
Values joined by “and” are separate entries in the source; they are usually repeats but may differ in a detail not shown here. Equal entries are not always repeated. Records with an inconclusive call do not appear. Some structures have more than one record in an assay (separate samples or runs), and their calls can disagree. Active and inactive are the calls of the source. Unless noted, the call rests on the fitted dose curve; in most records, active means well fitted curve in the direction sought with a large enough effect in the repeat runs; inconclusive means weak or mixed curves; inactive means no such curve, though single readings can be large; an effect the other way counts as inactive or inconclusive.

Experiments:
[1] = qHTS assay for small molecule agonists of the p53 signaling pathway (AID 651631; calls by dose curve; further: nearly all actives have a fitted effect of over 15% in size; further: potency means the concentration at half of the fitted maximal effect)
Outline: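 Readout was fluorescence from the LiveBLAzer FRET substrate, applied for 2 h at room temperature after 16 h compound exposure at 37 °C. Cells were the p53RE-bla HCT-116 line, with beta-lactamase driven by p53 response elements.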

[2] = qHTS assay for small molecules that induce genotoxicity in human embryonic kidney cells expressing luciferase-tagged ATAD5 (AID 651632); further: nearly all actives have a fitted effect of over 15% in size; further: potency means the concentration at half of the fitted maximal effect
Outline: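 ATAD5-luc HEK293T, 2,000 cells/well; cpd or DMSO pin-transferred; 16 hr, 37C/5% CO2; Amplite 30 min RT; luminescence.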

[3] = qHTS assay for small molecule agonists of the p53 signaling pathway - cell viability (AID 651633; calls by dose curve; further: nearly all actives have a fitted effect of over 30% in size; further: potency means the concentration at half of the fitted maximal effect)
Outline: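 p53RE-bla cells were treated with compound for 16 hours at 37 C. Cytotoxicity was then measured as CellTiter-Glo luminescence after 30 min at room temperature.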

[4] = qHTS assay for small molecules that induce genotoxicity in human embryonic kidney cells expressing luciferase-tagged ATAD5 - cell viability (AID 651634; calls by dose curve; further: nearly all actives have a fitted effect of over 25% in size)
Outline: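 Fluorescence from CellTiter-Fluor, reporting protease activity within live cells, served as the viability read-out. HEK293T cells carrying luciferase-tagged ATAD5 had been treated with compound for 15.5 hr at 37C.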

[5] = qHTS assay for small molecule disruptors of the mitochondrial membrane potential - cell viability (AID 720634; calls by dose curve;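 further: human HepG2 liver cancer cells; series mostly up to about 83 µM; nearly all actives have a fitted effect of over 20% in size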)
Outline: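 Cells: HepG2, 2,000/well, attached overnight. Compound 1 hr, 37 C/5% CO2. +m-MPI dye, +CellTiter-Glo 30 min RT. Readout: luminescence (ATP).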

[6] = qHTS assay to test for compound auto fluorescence at 590 nm (red) in HepG2 cells (AID 720674)
Outline: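 Fluorescence at 590 nm emission following 540 nm excitation was recorded from HepG2 wells one hour after compound transfer, with DMSO-only wells as vehicle and Rose Bengal sodium equivalency as the scale.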

[7] = qHTS assay to test for compound auto fluorescence at 535 nm (green) in HepG2 cells (AID 720675)
[8] = qHTS assay to test for compound auto fluorescence at 460 nm (blue) in HEK293 cells (AID 720678)
Outline: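 After cell attachment (4-5 hr, 37C), compounds were pinned onto HEK293 monolayers in 10% dialyzed FBS medium. The blue channel (405/460 nm) was read following overnight culture. Equivalency was calculated against triamterene.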

[9] = qHTS assay to test for compound auto fluorescence at 590 nm (red) in HEK293 cells (AID 720679)
Outline: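 Plates of HEK293 cells (10% dialyzed FBS) are treated with 23 nL compound or DMSO vehicle after a 4-5 hr attachment period, incubated overnight at 37C, and read for red fluorescence at 540/590nm.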

[10] = qHTS assay to test for compound auto fluorescence at 535 nm (green) in HEK293 cells (AID 720680)
[11] = qHTS assay to test for compound auto fluorescence at 460 nm (blue) in HEK293 cell free culture (AID 720681)
Outline: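 Compounds were added to cell-free DMEM with 10% FBS and fluorescence read directly. The blue channel used 405 nm excitation and 460 nm emission, with triamterene as the reference fluorophore.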

[12] = qHTS assay to test for compound auto fluorescence at 535 nm (green) in HEK293 cell free culture (AID 720682)
Outline: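 Compounds were pin-transferred into cell-free DMEM with 10% FBS, and green fluorescence was read at excitation 485 nm and emission 535 nm. Intensities were expressed as fluorescein-equivalent values.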

[13] = qHTS assay to test for compound auto fluorescence at 590 nm (red) in HEK293 cell free culture (AID 720683)
Outline: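 Cell-free wells of DMEM with 10% FBS received compound, and intrinsic fluorescence was read at excitation/emission 540/590 nm. Values expressed as equivalence to Rose Bengal sodium.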

[14] = qHTS assay to test for compound auto fluorescence at 590 nm (red) in HepG2 cell free culture (AID 720684)
Outline: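 Compounds are added to culture medium (MEM, 10% FBS) lacking cells, then fluorescence is read at excitation 540 nm, emission 590 nm, with Rose Bengal sodium as the equivalency standard.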

[15] = qHTS assay to test for compound auto fluorescence at 460 nm (blue) in HepG2 cell free culture (AID 720685)
Outline: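 Compound (23 nL) or DMSO pinned into cell-free MEM with 10% FBS; blue fluorescence read at 405/460 nm excitation/emission, expressed as auto-fluorescence equivalency to triamterene.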

[16] = qHTS assay to test for compound auto fluorescence at 535 nm (green) in HepG2 cell free culture (AID 720686)
[17] = qHTS assay to test for compound auto fluorescence at 460 nm (blue) in HepG2 cells (AID 720687)
Outline: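 HepG2 cells in MEM with 10% FBS, attached overnight at 37 C, were exposed to compound or DMSO for 1 hr at 37 C, 5% CO2. Blue fluorescence was read at 405/460 nm, with triamterene as reference fluorophore.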

[18] = target: Glucocorticoid receptor (Homo sapiens) (UniProt P04150); experiment: qHTS assay to identify small molecule agonists of the glucocorticoid receptor (GR) signaling pathway (AID 720691; active means well fitted activation curve with a large enough effect in the signal ratio in the repeat runs, not every such curve was filed as active; the % refers to the signal ratio)
Outline: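 Fluorescence intensity from LiveBLAzer B/G FRET substrate (2 h, room temperature) reports beta-lactamase expression driven by the glucocorticoid response element in GR-bla HeLa cells after 18 h compound exposure at 37 C.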

[19] = target: Glucocorticoid receptor (Homo sapiens) (UniProt P04150); experiment: qHTS assay to identify small molecule antagonists of the glucocorticoid receptor (GR) signaling pathway (AID 720692; active means well fitted inhibition curve with a large enough effect in the signal ratio in the repeat runs, not every such curve was filed as active; the % refers to the signal ratio)
Outline: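 HeLa GR-bla cells; cmpd + dex 5 nM final, 18 h 37 C; LiveBLAzer B/G FRET substrate 2 h RT; fluorescence intensity read. Antagonist mode, qHTS.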

[20] = qHTS assay for small molecule disruptors of the mitochondrial membrane potential (AID 720635); further: potency means the concentration at half of the fitted maximal effect
Outline: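 HepG2 cells exposed to compound 1 hr at 37C, then Mito-MPS dye 30 min. Ratio read of aggregate (540/590 nm) versus monomer (490/535 nm) fluorescence.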
On the % scale 0 is the no-effect control and ±100 the full control effect.

Glucocorticoid receptor (Homo sapiens), sequence (P04150 whole entry, looked up): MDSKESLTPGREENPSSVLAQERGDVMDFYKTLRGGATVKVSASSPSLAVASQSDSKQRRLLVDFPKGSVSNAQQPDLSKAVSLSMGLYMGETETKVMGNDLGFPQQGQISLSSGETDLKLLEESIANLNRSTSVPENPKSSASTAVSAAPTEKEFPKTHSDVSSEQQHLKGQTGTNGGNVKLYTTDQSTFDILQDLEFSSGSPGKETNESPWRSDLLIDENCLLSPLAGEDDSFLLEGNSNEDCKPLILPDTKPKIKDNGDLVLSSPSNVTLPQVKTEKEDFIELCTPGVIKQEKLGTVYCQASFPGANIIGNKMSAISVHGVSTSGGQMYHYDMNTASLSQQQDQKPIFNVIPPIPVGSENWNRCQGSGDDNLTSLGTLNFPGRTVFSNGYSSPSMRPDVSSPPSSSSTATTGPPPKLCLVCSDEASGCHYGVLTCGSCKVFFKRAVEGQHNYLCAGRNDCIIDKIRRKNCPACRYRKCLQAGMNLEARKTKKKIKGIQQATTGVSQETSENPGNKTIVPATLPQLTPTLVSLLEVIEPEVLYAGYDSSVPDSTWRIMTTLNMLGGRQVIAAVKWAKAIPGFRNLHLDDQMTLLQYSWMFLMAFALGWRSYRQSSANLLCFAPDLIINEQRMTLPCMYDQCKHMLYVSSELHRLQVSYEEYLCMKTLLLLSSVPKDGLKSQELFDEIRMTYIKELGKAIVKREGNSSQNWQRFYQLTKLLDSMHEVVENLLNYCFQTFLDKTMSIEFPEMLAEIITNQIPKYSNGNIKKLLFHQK

C[Si](NC1CCCCC1)(NC1CCCCC1)NC1CCCCC1
inactive: Potency [1] | Potency [2] | Potency [3] | Potency [4] | Potency [5] | outcome [6] | outcome [7] | Potency [8] | outcome [9] | outcome [10] | Potency [11] | outcome [12] | outcome [13] | outcome [14] | Potency [15] | outcome [16] | Potency [17] | Potency [18] | Potency [19]

CC(=O)Oc1ccc(C(=C2CCCCC2)c2ccc(OC(C)=O)cc2)cc1
inactive: Potency [1] | Potency [2] | Potency [3] | Potency [4] | Potency [5] | Potency [20] | outcome [7] | Potency [8] | outcome [9] | Potency [11] | outcome [12] | outcome [13] | outcome [14] | Potency [15] | outcome [16]

Nc1ccc(S(=O)(=O)O)c(N)c1
inactive: Potency [1] | Potency [2] | Potency [3] | Potency [4] | Potency [5] | outcome [6] | outcome [7] | Potency [8] | outcome [9] | outcome [10] | Potency [11] | outcome [12] | outcome [13] | outcome [14] | Potency [15] | outcome [16] | Potency [17] | Potency [18] | Potency [19]

N#C[C@@H]1C[C@@H]2C[C@@H]2N1C(=O)[C@@H](N)C12CC3CC(CC(O)(C3)C1)C2
inactive: Potency [1] | Potency [2] | Potency [3] | Potency [4] | Potency [5] | Potency [20] | outcome [7] | Potency [8] | outcome [10] | Potency [11] | outcome [12] | outcome [13] | outcome [14] | Potency [15] | Potency [17] | Potency [18]

O=C(CCCCCCC(=O)Nc1ccccc1)NO
inactive: Potency [3] | Potency [4] | Potency [5] | Potency [20] | outcome [7] | Potency [8] | outcome [9] | outcome [10] | Potency [11] | outcome [12] | outcome [13] | outcome [14] | Potency [15] | outcome [16] | Potency [17]
active: Potency [1] 750 nM and 668 nM | Potency [2] 2.11 µM and 1.68 µM

O=C(Nc1ccc([N+](=O)[O-])cc1)Nc1ccc([N+](=O)[O-])cc1
active: Potency [20] 422 nM
inactive: Potency [1] | Potency [2] | Potency [3] | Potency [4] | Potency [5] | outcome [6] | outcome [7] | Potency [8] | outcome [9] | Potency [11] | outcome [12] | outcome [13] | outcome [14] | Potency [15] | outcome [16] | Potency [17] | Potency [18]

Cc1cc(O)c(C(C)C)cc1Cl
inactive: Potency [1] | Potency [2] | Potency [4] | Potency [5] | outcome [7] | Potency [8] | outcome [10] | Potency [11] | outcome [12] | outcome [13] | outcome [14] | Potency [15] | outcome [16] | Potency [18]
inactive and 54.5 µM (active): Potency [3]
inactive and 4.33 µM (active): Potency [20]

O=C(OCCOCCO)c1ccccc1Nc1cccc(C(F)(F)F)c1
inactive: Potency [1] | Potency [2] | Potency [3] | Potency [4] | Potency [5] | fluorescence, relative to Rose Bengal [6] -0.199% [at 18.6 µM] | fluorescence, % of fluorescein control [7] 0.199% [at 18.6 µM] | fluorescence, % of triamterene [8] -0.0212% [at 18.6 µM] | fluorescence, % of fluorescent control [9] 0.0507% [at 18.6 µM] | fluorescence, % of fluorescein [10] -0.0064% [at 18.6 µM] | fluorescence, % of fluorescent control [11] -0.158% [at 18.6 µM] | activity change [12] 0.0151% [at 18.6 µM] | fluorescence, % of fluorescent control [13] -0.579% [at 18.6 µM] | fluorescence, % of Rose Bengal [14] -0.0242% [at 18.6 µM] | fluorescence, % of fluorescent control [15] -0.0111% [at 18.6 µM] | fluorescence, % of fluorescein control [16] 0.0209% [at 18.6 µM] | fluorescence, % of fluorescent control [17] -0.0068% [at 18.6 µM] | Potency [18]

O=C(O)Cc1ccc(-c2ccccc2)cc1
inactive: Potency [1] | Potency [2] | Potency [3] | Potency [4] | Potency [5] | Potency [20] | fluorescence, relative to Rose Bengal [6] 0.37% [at 18.6 µM] | fluorescence, % of fluorescein control [7] -0.0175% [at 18.6 µM] | fluorescence, % of triamterene [8] -0.322% [at 18.6 µM] | fluorescence, % of fluorescent control [9] -0.147% [at 18.6 µM] | fluorescence, % of fluorescein [10] -0.0578% [at 18.6 µM] | fluorescence, % of fluorescent control [11] 0% [at 18.6 µM] | activity change [12] -0.0541% [at 18.6 µM] | fluorescence, % of fluorescent control [13] 0.0962% [at 18.6 µM] | fluorescence, % of Rose Bengal [14] -0.0701% [at 18.6 µM] | fluorescence, % of fluorescent control [15] -0.109% [at 18.6 µM] | fluorescence, % of fluorescein control [16] -0.0983% [at 18.6 µM] | fluorescence, % of fluorescent control [17] -0.1% [at 18.6 µM] | Potency [18] | Potency [19]

COc1cc2[nH]c(=O)[nH]c(=O)c2cc1OC
inactive: Potency [1] | Potency [2] | Potency [3] | Potency [4] | Potency [5] | Potency [20] | fluorescence, relative to Rose Bengal [6] 0.0405% [at 18.6 µM] | fluorescence, % of fluorescein control [7] -0.0154% [at 18.6 µM] | fluorescence, % of triamterene [8] -0.031% [at 18.6 µM] | fluorescence, % of fluorescent control [9] -0.538% [at 18.6 µM] | fluorescence, % of fluorescent control [11] 0.0899% [at 18.6 µM] | activity change [12] 0.0939% [at 18.6 µM] | fluorescence, % of fluorescent control [13] 0.224% [at 18.6 µM] | fluorescence, % of Rose Bengal [14] 0.0628% [at 18.6 µM] | fluorescence, % of fluorescent control [15] -0.0173% [at 18.6 µM] | fluorescence, % of fluorescein control [16] -0.0155% [at 18.6 µM]

CC1=CC(=O)CC(C)(C)C1(O)/C=C/C(C)=C\C(=O)O (centres undefined)
inactive: Potency [1] | Potency [2] | Potency [3] | Potency [4] | Potency [5] | Potency [20] | outcome [7] | Potency [8] | Potency [11] | outcome [12] | outcome [13] | outcome [14] | Potency [15] | outcome [16] | Potency [17] | Potency [18] | Potency [19]

O=C(/C=C/c1ccccc1)OCCCc1ccccc1
inactive: Potency [1] | Potency [2] | Potency [3] | Potency [4] | Potency [5] | Potency [20] | outcome [6] | outcome [7] | Potency [8] | outcome [9] | outcome [10] | Potency [11] | outcome [12] | outcome [13] | outcome [14] | Potency [15] | outcome [16] | Potency [17] | Potency [18]

CC(=O)Nc1ccc(N)cc1
inactive: Potency [1] | Potency [2] | Potency [3] | Potency [4] | Potency [5] | Potency [20] | outcome [6] | outcome [7] | Potency [8] | outcome [9] | Potency [11] | outcome [12] | outcome [13] | outcome [14] | Potency [15] | outcome [16] | Potency [17] | Potency [18] | Potency [19]
